# From PubChem BioAssay (NCATS)
# Results filed as inconclusive are left out. Where a call stands in place of a potency, no number is given. Values without a mark were called inactive. The source made the active and inactive calls. Calls follow the shape of the dose curve; as a rule, active = well fitted inhibition curve with a large enough effect; inconclusive = small, poorly fitted or top-dose-only effect; inactive = flat fitted curve, though single readings scatter.
# Assay: P-glycoprotein substrates identified in KB-8-5-11 adenocarcinoma cell line, qHTS therapeutic library screen (AID 1346987); also: nearly all actives have a fitted effect of over 65% in size
# Conditions: KB-8-5-11 (P-gp overexpressing) viability, CellTiter-Glo, 72 h; series mostly up to 44.5 µM
# From the text: The ATP-binding cassette transporters P-glycoprotein (P-gp) is known to limit brain penetration of many chemotherapy drugs. […] As such, we developed a high-throughput screen (HTS) to identify substrates of P-gp from a series of chemical libraries including the National Center for Advancing Translational Sciences Pharmaceutical Collection NPC, 2,816 compounds), testing a total of 10,804 compounds, most of which have known mechanisms of action. We used the CellTiter-Glo viability assay to test library compounds against the parental KB-3-1 human cervical adenocarcinoma cell line and the colchicine-selected sub-line KB-8-5-11 that over-expresses P-gp. KB-8-5-11 cells were also tested in the presence of a P-gp inhibitor (tariquidar) to assess reversability of transporter-mediated resistance. Of the tested compounds, a total of 90 P-gp substrates were identified including 55 newly identified P-gp substrates. Substrates were confirmed using an orthogonal killing assay against HEK-293 cells transfected with P-gp. As exemplars, we confirmed that […] (cyclin-dependent kinase inhibitor); AT9283, (Janus kinase 2/3 inhibitor); ispinesib (kinesin spindle protein inhibitor); gedatolisib (PKI-587, phosphoinositide 3-kinase/mammalian target of rampamycin inhibitor); GSK-690693 (AKT inhibitor); and KW-2478 (heat shock protein 90 inhibitor) were substrates , and direct ATPase stimulation was assessed. ABCG2 was also found to confer high levels of resistance to AT9283, GSK-690693 and gedatolisib, while ispinesib, AT7519 and KW-2478 were weaker substrates.
# The HeLa derivative cell line, KB-3-1, and its colchicine-selected, P-gp-overexpressing subline, KB-8-5-11 were maintained in DMEM with 10% FCS and Pen/Strep with glutamine at 37 degree C in 5% CO2. For KB-8-5-11 cells, colchicine was added to the medium at a concentration of 100 ng/mL. HEK-293 cells transfected with empty vector (pcDNA) or vector containing human ABCB1 (MDR-19) or ABCG2 (R-5) have been described previously (Robey, Lin, Qiu, Chan & Bates, 2011) and were maintained in EMEM supplemented with 10% FCS, Pen/Strep and glutamine with 2 mg/ml G418 to select for the expression of the transporter. Cultures were confirmed to be free of mycoplasma infection using the MycoAlert Mycoplasma Detection Kit (Lonza, Walkersville, MD). For the screen, assay medium was identical to culture medium except for KB-8-5-11 where colchicine was excluded from the medium.
# All cell lines were plated into 1536-well plates at 500 cells/well in 5 uL media. Compounds were then pinned in dose-response using a 1536-head pin tool (Kalypsis, San Diego, CA) and plates were incubated at 37 degree C in 5% CO2 for an additional 72 h. CellTiter-Glo reagent (Promega) was dispensed into the wells, incubated for 5 min and luminescence was read on a ViewLux instrument (Perkin-Elmer). Cytotoxic compounds were defined as those that yielded a curve class of -1.1, -1.2, -2.1, -2.2, -2.3, or -2.4, a maximum response of >50% and an AC50 of < 10 uM. Cherry-picked hits from screening analysis were tested with both the KB pair of cell lines, and the pcDNA (empty vector control) and MDR-19 (P-gp overexpressing) pair were tested, in the absence and presence of tariquidar.
SMILES,Potency,outcome,"activity change, negative = cytotoxicity"
COc1cn(-c2ccc(-n3cccn3)cc2F)nc(-c2ccnn2-c2ccccc2)c1=O,inactive,–,–
CC(O)C1NC(=O)C2CCCN2C1=O (stereo not given),inactive,–,–
C/C=C/C=C/[C@@H]1O[C@](O)([C@H](CC)C(=O)NC/C=C/C=C(\C)[C@@H](OC)[C@@H](C)[C@@H]2O[C@H](/C=C/C=C/C=C(\C)C(=O)c3c(O)ccn(C)c3=O)[C@H](O)[C@@H]2O)[C@H](O)[C@H](O)C1(C)C,–,inactive [at 9.29 µM],–
Cc1ccccc1-c1cc(N2CCN(C)CC2)ncc1N(C)C(=O)C(C)(C)c1cc(C(F)(F)F)cc(C(F)(F)F)c1,inactive,–,–
CCOc1ncc(S(=O)(=O)N2CCN(CC)CC2)cc1-c1nc2c(CC)n(CCOC)nc2c(=O)[nH]1,inactive,–,–
CCCCNc1nc(N)c2[nH]c(=O)n(Cc3ccc(OCCN(C)C)nc3)c2n1,inactive,–,–
C=C1CC2C3(C)C(O)CC(=O)C(C)(C)C3C(O)C(OC(C)=O)C2(C)C2C(=O)OC(C)(C(=O)OC)C(=O)C12C (stereo not given),inactive,–,–
O=C(c1ccc(Cl)c([N+](=O)[O-])c1)N1CCN(c2ccccc2F)CC1,inactive,–,–
COC(=O)c1cc(OC)cc(OC)c1C(=O)c1c(OC)cc2c(c1O)C1CCC(O)C(C)(O2)O1 (stereo not given),inactive,–,–
C=C(CCO[C@@H]1O[C@H](CO)[C@@H](O)[C@H](O)[C@H]1O)C(=O)O,inactive,–,–
O=C(/C=C/c1ccc(O)cc1)OC[C@H]1O[C@@H](O/C(=C\c2ccccc2)C(=O)O)[C@H](O)[C@@H](O)[C@@H]1O,inactive,–,–
CC(C)=CC[C@H]1O[C@]2(O)C([C@H]3CCC4[C@@]5(C)CC[C@H](O[C@@H]6O[C@H](CO)[C@H](O)[C@H](O[C@@H]7O[C@H](CO)[C@@H](O)[C@H](O)[C@H]7O)[C@H]6O[C@@H]6O[C@@H](C)[C@H](O)[C@@H](O)[C@H]6O)C(C)(C)C5CC[C@@]4(C)[C@]3(C)[C@H]2O)[C@@]1(C)O (stereo not given in full),–,–,9.26% [at 9.29 µM]
CC(=O)OCC1=CCC2C(C)(C)CCCC2(C)C12CCC(C)(CC(=O)O)O2 (stereo not given),inactive,–,–
CC1(C)CC[C@]2(C(=O)O)CC[C@]3(C)C(=CCC4[C@@]5(C)CC[C@H](O[C@@H]6O[C@H](C(=O)O)[C@@H](O)[C@H](O)[C@H]6O)C(C)(C)C5CC[C@]43C)C2C1 (stereo not given in full),inactive,–,–
COC(O)(CC(C)C)C1Oc2cc(C)[nH]c(=O)c2O1 (stereo not given),inactive,–,–
CC1(C)CCC[C@]2(C)C1CC=C(CO)[C@H]2CC/C(=C/CO)CO (stereo not given in full),inactive,–,–
C=CC(C)(C)C12Nc3c(ccc4c3OC(C)(C)C=C4)C1(O)CC1C(=O)N3CCCC3C(=O)N12 (stereo not given),inactive,–,–
COc1cc2c(c(OC)c1O)C(c1ccc(O)cc1)C1C(=O)OC3C(COC(=O)C1=C2)OC(CO)(OC1OC(COC(=O)/C=C/c2ccc(OC4OC(C)C(O)C(O)C4O)cc2)C(O)C(O)C1O)C3O (stereo not given),–,–,2.8% [at 9.29 µM]
CS(=O)(=O)c1ccccc1N1CCN(c2nc3c(c(=O)[nH]2)CSCC3)CC1,inactive,–,–
C/C=C/C=C/C(O)=C1/C(=O)[C@]2(C)C(=O)[C@@](C)(O)[C@H]1[C@H]([C@@]1(C)OC(=O)C(C)=C1O)[C@H]2C(=O)CC/C=C/C,inactive,–,–

SMILES,Potency,outcome,"activity change, negative = cytotoxicity"
Cc1ccc(C)c(S(=O)(=O)n2cnc3ccccc32)c1,inactive,–,–
COc1ccc(/C=C/C(=O)O[C@@H]2[C@@H](O)[C@@H](O)[C@H](O[C@H]3[C@@H]4C=CO[C@@H](O[C@@H]5O[C@H](CO)[C@@H](O)[C@H](O)[C@H]5O)[C@@H]4[C@@]4(CO)O[C@@H]34)O[C@H]2C)cc1,inactive,–,–
C=C[C@H]1[C@H](O[C@@H]2O[C@H](CO)[C@@H](O)[C@H](O)[C@H]2O)OC=C(C(=O)OC)[C@H]1CC=O,inactive,–,–
COc1cnc(-n2cnc(C)n2)c2[nH]cc(C(=O)C(=O)N3CCN(C(=O)c4ccccc4)CC3)c12,inactive,–,–
COC(=O)[C@]1(C)CCC[C@@]2(C)[C@@H]3CC[C@@H]4C[C@@]3(CC[C@@H]21)C[C@H]4C(=O)O,inactive,–,–
NC(=O)c1ccc(F)c2c1C[C@@H](N(C1CCC1)C1CCC1)CO2,inactive,–,–
CC1=C[C@H]2[C@@H](CC1=O)[C@H](C)C[C@H](O)[C@H]2C(C)C,inactive,–,–
CC(=O)O[C@@]1(C)[C@@H]2CC(=C(C)C)C(=O)C[C@@]2(C)CC[C@H]1OC(=O)C1(C)OC1C (stereo not given in full),inactive,–,–
COc1ccc(/C=C/C(N)=O)cc1OC,inactive,–,–
C=CC1(C)CC2CCC3C(C)(C(=O)O)CCCC3(C)C2=CC1=O (stereo not given),inactive,–,–
C=C1CC2C3(C)C=CC(=O)OC(C)(C)C3CC(OC(C)=O)C2(C)C2C(=O)OC(C)C(=O)C12C (stereo not given),inactive,–,–
C/C(=C\C1CCC(C)C2CCC3(C)OC123)C(=O)O (stereo not given),inactive,–,–
CCN(CCN(C)C)C(=O)CNCc1cc(C(N)=O)ccn1,inactive,–,–
C=C1C(OC(C)=O)CCC2(C)CC3(O)OC(=O)C(C)=C3CC12 (stereo not given),inactive,–,–
C[C@H]1[C@H](C)CC[C@]2(C(=O)O)CC[C@]3(C(=O)O)C(=CCC4[C@@]5(C)CC[C@H](O[C@@H]6O[C@@H](C)[C@H](O)[C@@H](O)[C@H]6O)C(C)(C)C5CC[C@]43C)[C@H]12 (stereo not given in full),inactive,–,–
O=C(NC1Cc2ccccc2N(C[C@@H](O)CO)C1=O)c1cc2cc(Cl)sc2[nH]1 (stereo not given in full),inactive,–,–
C=C1CCC2C(C)(C(=O)O)CCCC2(C)C1CC/C(C)=C\CO (stereo not given),inactive,–,–
COc1ccc(C2(O)c3c(ccc4c3OC(C)(CCC=C(C)C)C=C4)NC(=O)C2OC)cc1 (stereo not given),inactive,–,–
O=C(OC(C(F)(F)F)C(F)(F)F)N1CCN(Cc2cccc(Oc3ccccc3)c2)CC1,inactive,–,–
O=C(Cc1ccccc1)OC[C@H]1O[C@H](O[C@H]2O[C@H](CO)[C@@H](O)[C@H](O)[C@H]2O)[C@H](O)[C@@H](O)[C@@H]1O,inactive,–,–
